CYP2C9 act: increases human cytochrome P450 2C9 activity; P11712; recombinant CYP2C9, luciferin-H conversion, luminescence; active compounds read high; factor 1 = untreated enzyme, 0 = blocked; activation factor at 5 µM; 96,000 tested, 1.4% active;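 active = activation factor of 2 or more for CYP2C9 at a 5 µM dose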;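 note: 0 = sulfaphenazole-blocked wells and 1 = vehicle-only wells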
CYP2C9 inhib: human CYP2C9 inhibition; CYP2C9 Supersomes, luciferin-H conversion, luminescence; 96,000 tested, 20% active; inhibition, % at 5 µM; P11712; AID 777;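 active = blocking of liver enzyme CYP2C9 beyond about 50% at 5 µM, limit read from the data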
CYP2C19 activ: cytochrome P450 2C19 (human) activation; AID 1025; 96,000 tested, under 10 active; activation factor at 5 µM; recombinant CYP2C19, luciferin-H EGE luminescence; active compounds read high; 0 = fully inhibited enzyme, 1 = untreated enzyme; P33261;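 active = activation factor of at least 2 at 5 µM in the primary screen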;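 note: 0 = wells with 2.5 mM tranylcypromine and 1 = vehicle-only wells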
Target sequence (P33261 whole entry, looked up): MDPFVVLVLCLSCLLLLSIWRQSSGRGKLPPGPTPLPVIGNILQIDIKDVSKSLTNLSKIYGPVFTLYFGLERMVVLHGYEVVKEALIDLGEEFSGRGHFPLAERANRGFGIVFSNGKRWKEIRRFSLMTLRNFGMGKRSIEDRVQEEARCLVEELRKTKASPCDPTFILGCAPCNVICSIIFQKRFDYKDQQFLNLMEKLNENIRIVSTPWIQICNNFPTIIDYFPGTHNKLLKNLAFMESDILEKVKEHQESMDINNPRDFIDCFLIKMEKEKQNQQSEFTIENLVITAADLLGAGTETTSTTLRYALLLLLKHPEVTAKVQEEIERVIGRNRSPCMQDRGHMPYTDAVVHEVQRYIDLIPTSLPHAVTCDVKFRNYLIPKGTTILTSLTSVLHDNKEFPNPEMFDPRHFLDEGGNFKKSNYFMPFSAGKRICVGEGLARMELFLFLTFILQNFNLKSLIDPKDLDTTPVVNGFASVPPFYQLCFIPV
CYP2C19 inhib: blocks human cytochrome P450 2C19; P33261; 96,000 tested, 21% active; inhibition, % at 5 µM; CYP2C19 Supersomes, luciferin-H EGE luminescence, 30 min; AID 778;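 active = CYP2C19 inhibition above a set limit at 5 µM in the primary screen, cut at about 50% in these data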;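 note: plate controls were negative control wells for no effect and 2.5 mM tranylcypromine positive control for full effect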
Cav32 inh: inhibitors of human Cav3.2 T-type calcium channel. O95180. Cav3.2-expressing cells, Fluo-4 calcium fluorescence FDSS; active compounds read low. B-score at 10 µM. 100,000 tested, 4% active. AID 449739;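 active = single-dose well whose peak fluorescence ratio is a statistical outlier from its plate by either plate-standardised score or position-corrected B-score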
* = called active by the depositor; x = not tested or not shown. Rows were chosen to be rich in hits. Some 27% of all compounds tested hit in one or more screens of this group.

SMILES	CYP2C9 act	CYP2C9 inhib	CYP2C19 activ	CYP2C19 inhib	Cav32 inh
COc1ccc(OC)c(/C=N/c2oc(-c3ccco3)c(-c3ccco3)c2C#N)c1	0.6	36	1.1	-13	-0.74
O=c1c2c3c(sc2n2cnnc2n1-c1ccccc1)N(Cc1ccccc1)CCC3	0.9	11	0.9	5	2
Cc1[nH]nc2c1C(CCc1ccccc1)C(C#N)=C(N)O2 (centres undefined)	0.7	32	0.3	74*	-0.013
COC(=O)CCCC[C@@H]1SC[C@@H](NC(=O)OC)[C@@H]1NC(=O)OC	x	x	x	x	0.74
COc1ccc(Cl)cc1NC(=O)c1cccnc1	2.6*	-157	1.1	-6	-0.62
C=CCN(C(=O)c1cccc(S(=O)(=O)N2CCN(C)CC2)c1)c1nc(-c2ccccc2)cs1	0.2	77*	0.2	79*	x
N#CC1=C(N)Oc2ccc3ccc(O)cc3c2C1c1cccnc1 (centres undefined)	1.1	-5	1.2	-18	1.2
O=C(COC(=O)CC1CCCC1)Nc1cc2c(cc1Cl)C(=O)c1ccccc1C2=O	0.6	42	0.4	61*	0.14
C/C=C/Cn1c(SC)nc2c1c(=O)[nH]c(=O)n2C	1	0	0.9	11	-0.0013
COc1cc(/C=C(\C#N)c2nc3ccccc3[nH]2)ccc1Oc1ccc([N+](=O)[O-])cn1	0.6	37	0.9	12	-0.22
O=C(c1ccc(-c2ccccc2)cc1)N1CCN(c2ncccn2)CC1	0.4	64*	0.6	44	-0.81
COc1ccc(C2/C(=C(/O)c3ccccc3)C(=O)C(=O)N2CO)cc1 (centres undefined)	0.9	10	0.9	10	0.87
COc1ccc(OC)c(/C(O)=C/C(=O)C(=O)Nc2cc(C)cc(C)c2)c1	1.2	-16	0.7	29	-9.1*
Cc1ccc(NC(=O)N2CCC(c3nc4c(nnn4Cc4cccc(Cl)c4)c(=O)[nH]3)CC2)cc1	0	100*	0.1	94*	-3
CC(NC(=O)C(=O)NN=C1CCCCCCC1)c1ccccc1 (centres undefined)	1.1	-7	1.1	-7	-0.075
O=C(CN(CC1CCCO1)C(=O)CCC(=O)Nc1nccs1)NCc1ccccc1 (centres undefined)	x	x	x	x	0.57
CCCNS(=O)(=O)c1ccc(CCC(=O)NCC2CCCO2)cc1 (centres undefined)	x	x	x	x	-0.0039
COc1ccc(C)cc1NC(=O)c1cnc2sccn2c1=O	1.1	-9	1	4	x
CCOC(=O)C1=C(c2ccccc2)NC(SCC(N)=O)=C(C#N)C1c1cccnc1 (centres undefined)	0.4	63*	0.3	68*	1
COc1cc(C(c2nnnn2C2CCCC2)N2CCc3ccccc3C2)ccc1O (centres undefined)	0.4	57*	0.6	43	-2.8
O=C(O)CCc1nc(-c2ccccc2)c(-c2ccccc2)o1	x	x	x	x	0.23
CCn1c(-c2ccccc2Cl)nn(CC(=O)Nc2ccc(OC)cc2)c1=S	0.4	60*	0.4	56*	0.57
COc1cccc(C2/C(=C(\O)c3ccc(OC)c(OC)c3)C(=O)C(=O)N2c2cc(C)on2)c1 (centres undefined)	1.1	-11	1.1	-13	1
COc1ccc(C(c2nnnn2C2CCCCC2)N2CCN(c3ccccc3)CC2)cc1 (centres undefined)	0.3	75*	0.3	72*	x
Fc1ccc(C2C3=C(Nc4ncnn42)c2ccccc2OC3c2ccncc2)cc1 (centres undefined)	0.2	77*	0.1	93*	-2
SMILES	CYP2C9 act	CYP2C9 inhib	CYP2C19 activ	CYP2C19 inhib	Cav32 inh
CCOC(=O)N1CCC(NC(=O)c2ccc3c(c2)N(Cc2ccccc2)CCS3)CC1	0.1	92*	0.1	85*	-1.8
CSc1ccc(S(=O)(=O)Nc2ccc3c4c(cccc24)CC3)cc1	1.5	-45	0	98*	-1.4
Cc1cccc(OCCCC(=O)Nc2ccc(Br)cc2)c1	0.6	42	0.4	59*	0.3
Cc1cccn2cc(-c3ccc(F)cc3)nc12	0.6	38	0.3	67*	-0.078
O=C(Nc1ccc(Cl)cn1)C1CCCN1S(=O)(=O)c1cccc2ccccc12 (centres undefined)	1.2	-21	0.7	32	-3.1
O=c1[nH]n(CC2COC3(CCCCC3)O2)c(=O)c2ccccc12 (centres undefined)	0.5	47	0.2	76*	0.05
O=C(NC1CCCC1)C1CC(=O)N(CCc2ccccc2)C1 (centres undefined)	0.9	10	0.8	16	-1.5
CN(C(=O)C1CCOC1)c1nnc(-c2ccncc2)s1 (centres undefined)	0.8	24	0	98*	-0.79
CC(=O)N1CCN(C(=O)Cn2c(=O)oc3ccccc32)CC1	0.9	9	0.9	8	1
CCCn1nnnc1SCC(=O)NCc1cccs1	1.1	-6	0.3	73*	0.34
Cc1nc(N)c2c(Cc3cccc4ccccc34)nn(C(C)(C)C)c2n1	x	x	x	x	-0.44
CC(=O)Cc1nsc(Nc2ccc3c(c2)OCCO3)n1	0.3	72*	0.6	45	1.5
COC(=O)C1(Cc2ccc(O)c(CC3OC3(C)C)c2)OC(=O)C(O)=C1c1ccc(O)cc1 (centres undefined)	x	x	x	x	-3.1
CCOC(=O)c1ccc2cccc(C)n2c1=O	0.3	74*	0.1	88*	0.98
Cc1cc2c(nn1)CCc1nonc1-2	1	2	1.1	-6	0.9
Cc1ccc2c(c1)NC(=O)C(CC(=O)NCCN(CC(C)C)CC(C)C)O2 (centres undefined)	0.5	51*	1	4	1.5
Cc1ccc(SCc2c(C#N)c3ccccc3n2C)cc1	x	x	x	x	-1.2
COc1ccc(-c2csc(N3CCC(C(N)=O)(N4CCCCC4)CC3)n2)cc1	0.8	15	1.2	-16	-1
O=C(OCc1nnn(Cc2ccccc2)c1-c1c(COC(=O)c2ccccc2)nnn1Cc1ccccc1)c1ccccc1	x	x	x	x	-1.6
CCN1CCN(C(c2cccs2)C(C)NS(=O)(=O)c2ccc(Br)cc2)CC1 (centres undefined)	0.9	9	0	95*	x
COc1ccc(NC(=O)c2ccccc2NC(=O)NC2CCCCC2)cc1	0.8	21	0.8	21	-0.78
Nc1ncc(Br)cc1S(=O)(=O)NCCC(=O)Nc1cccc(Cl)c1	0.6	41	0.3	66*	-1.4
O=C(O)C1CC=CCC1C(=O)Nc1ccc2c(c1)OCCO2 (centres undefined)	x	x	x	x	-2.4
NC1C2CN(c3nc4c(cc3F)c(=O)c(C(=O)O)cn4-c3ccc(F)cc3F)CC12 (centres undefined)	1	4	0.9	6	-0.73
COc1ccc2nc(NCCCO)[nH]c2c1	x	x	x	x	0.95
COc1ccc2cc(C(c3nnnn3Cc3ccccc3)N3CCCCCC3)c(=O)[nH]c2c1 (centres undefined)	0.3	70*	0.3	70*	0.67
NC1=NS(=O)(=O)NC1c1cccc(Cl)c1 (centres undefined)	1.1	-6	1.1	-9	0.052
Cc1nc([N+](=O)[O-])c(N2CCN(Cc3ccccc3)CC2)n1Cc1ccccc1	0.4	57*	0.5	54*	-1.6

From PubChem BioAssay
